According to the supplement of paper PMC10849652:
The full data set covers some 8,800 targets. This sample favours those with a hit. About 0.5% of all pairs of compound and target were hits.

How the values were obtained:
Assay in all cases: log2 fold change, soluble protein after heating vs DMSO (PISA); higher = thermal stabilisation; K562 lysate, 10 uM; active = over 0.2 and 3.5 SD of the protein, either way, in both replicates (recomputed)
erlotinib = compound: C#Cc1cccc(Nc2ncnc3cc(OCCOC)c(OCCOC)cc23)c1 [erlotinib]
Outline: (§1)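 Log-two fold change in thermal stability relative to solvent controls is reported from duplicates. For each sample, crude K562 extract from dounce-homogenised pellets in PBS pH 7.4 with 1 mM MgCl2, at 1 mg/mL protein, was treated with 10 μM compound for 30 min. Aliquots heated for 3 min across 48°C-58°C were pooled, brought to 0.5% NP-40 at 4°C and cleared at 21,000xg for 90 min. The supernatant was quantified by TMTpro 16plex LC-MS/MS with channel sums equalised.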

[1] = compound: C/C(=N\NC(=O)C1=CC(=CC=C1)S(=O)(=O)N2CCOCC2)/C3=C(C=CC(=C3)Cl)O
Outline: as §1

[2] = compound: C1=CC(=CC=C1C2=NC3=C(N2)C=C(C=C3)C(=O)N)OC4=CC=C(C=C4)Cl
Outline: as §1

[3] = compound: C1=CC2=C(C=CC(=C2)/C=C\3/C(=O)NC(=NCC4=CC=CS4)S3)N=C1
Outline: as §1

[4] = compound: C1=CC2=NC=CN=C2C=C1/C=C/3\C(=O)NC(=O)S3
Outline: as §1

[5] = compound: C1=CC=C(C=C1)C2=NC(=C(N2)C3=CC=NC=C3)C4=CC(=C(C=C4)Cl)O
Outline: as §1

[6] = compound: C1=CC=C2C(=C1)C3=NNC4=CC=CC(=C43)C2=O
Outline: as §1

[7] = compound: C1CCN(C1)C(=O)NC2=CC=CC(=C2)NC3=NC=C(C(=N3)NCCC4=CN=CN4)Br
Outline: as §1

[8] = compound: C1CN(CCC1(CC2=CC=C(C=C2)Cl)N)C3=NC=NC4=C3C=CN4
Outline: as §1

IRAK-1-4 Inhibitor I = compound: C1COCCN1CCN2C3=CC=CC=C3N=C2NC(=O)C4=CC(=CC=C4)[N+](=O)[O-] [IRAK-1-4 Inhibitor I]
Outline: as §1

ibrutinib = compound: C=CC(=O)N1CCC[C@@H](n2nc(-c3ccc(Oc4ccccc4)cc3)c3c(N)ncnc32)C1 [ibrutinib]
Outline: as §1

[9] = compound: CC(=O)c1cnc2ccc(-c3cc(Cl)c(O)c(Cl)c3)nc2c1N[C@H]1CC[C@H](CN(C)C)CC1
Outline: as §1

ralimetinib = compound: CC(C)(C)Cn1c(N)nc2ccc(-c3[nH]c(C(C)(C)C)nc3-c3ccc(F)cc3)nc21 [ralimetinib]
Outline: as §1

[10] = compound: CC(C)(O)CC(=O)NCCn1ccc2ncnc(Nc3ccc(Oc4cccc(C(F)(F)F)c4)c(Cl)c3)c21
Outline: as §1

[11] = compound: CC(C)C1=C2N=C(C=C(N2N=C1)NCC3=CC=CC=C3)NCCCCCCN
Outline: as §1

[12] = compound: CC1=C(C(CC(=O)N1)C2=CC=C(C=C2)C(F)(F)F)C(=O)NC3=C(C=C4C(=C3)C=NN4)F
Outline: as §1

[13] = compound: CC1=C(C2=C(C=C1)C(=O)C3=CC=CC=C3N2CCCN)C
Outline: as §1

[14] = compound: CC1=C(C=C(C=C1)NC(=O)C2=CC(=CC=C2)C(C)(C)C#N)NC3=CC4=C(C=C3)N=CN(C4=O)C
Outline: as §1

[15] = compound: CC1=C(C=C(C=C1)NC(=O)C2=CC(=CC=C2)N(C)C)NC(=O)C3=CC=C(C=C3)O
Outline: as §1

[16] = compound: CC1=CC=C(C=C1)SC2=C3C=C(SC3=CN=C2)C(=O)N
Outline: as §1

Measured: log2 fold change

PDE2A (UniProt O00408)
inactive: erlotinib -0.015 | [1] 0.082 | [2] 0.12 | [3] -0.337 | [4] -0.055 | [5] 0.249 | [6] -0.257 | [7] 0.001 | [8] -0.027 | IRAK-1-4 Inhibitor I 0.18 | ibrutinib -0.008 | [9] -0.148 | ralimetinib -0.202 | [10] -0.107 | [11] -0.045 | [12] -0.018 | [13] 0.025 | [14] -0.038 | [15] 0.01 | [16] -0.11

PTPN6 isoform 4 (UniProt P29350)
inactive: erlotinib 0.054 | [1] 0.097 | [2] -0.03 | [3] -0.05 | [4] 0.047 | [5] 0.04 | [6] 0.033 | [7] -0.078 | [8] -0.224 | IRAK-1-4 Inhibitor I -0.073 | ibrutinib 0.051 | [9] -0.077 | ralimetinib 0.045 | [10] -0.026 | [11] 0.019 | [12] 0 | [13] -0.081 | [14] -0.031 | [15] 0.011 | [16] 0.054

PICALM (UniProt Q13492)
UniProt Q13492, sequence (Q13492 whole entry, looked up): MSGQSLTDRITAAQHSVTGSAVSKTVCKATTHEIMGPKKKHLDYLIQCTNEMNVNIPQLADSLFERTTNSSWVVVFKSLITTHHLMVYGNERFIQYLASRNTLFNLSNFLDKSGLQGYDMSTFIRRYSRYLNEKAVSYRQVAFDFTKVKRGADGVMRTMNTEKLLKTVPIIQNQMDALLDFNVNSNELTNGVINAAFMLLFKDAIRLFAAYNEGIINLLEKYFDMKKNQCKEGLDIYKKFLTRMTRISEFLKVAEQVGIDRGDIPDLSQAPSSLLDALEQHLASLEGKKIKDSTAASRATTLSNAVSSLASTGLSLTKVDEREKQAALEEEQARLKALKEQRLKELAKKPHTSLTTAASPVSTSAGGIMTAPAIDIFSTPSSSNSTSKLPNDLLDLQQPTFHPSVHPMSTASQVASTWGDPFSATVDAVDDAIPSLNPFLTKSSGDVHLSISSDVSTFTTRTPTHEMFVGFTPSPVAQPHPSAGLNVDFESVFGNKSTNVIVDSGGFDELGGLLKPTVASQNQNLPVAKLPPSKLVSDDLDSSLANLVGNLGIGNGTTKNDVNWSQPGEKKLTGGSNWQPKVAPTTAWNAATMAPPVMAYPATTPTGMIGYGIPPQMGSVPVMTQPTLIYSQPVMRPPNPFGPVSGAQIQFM
inactive: erlotinib -0.019 | [1] -0.035 | [2] 0.02 | [3] -0.021 | [4] 0.01 | [5] -0.06 | [6] -0.014 | [7] -0.016 | [8] 0.001 | IRAK-1-4 Inhibitor I 0.026 | ibrutinib -0.023 | [9] 0.011 | ralimetinib -0.025 | [10] -0.039 | [11] -0.004 | [12] -0.018 | [13] 0.004 | [14] 0.021 | [15] -0.004 | [16] -0.005

PPP1R8 (UniProt Q12972)
UniProt Q12972, sequence (Q12972 whole entry, looked up): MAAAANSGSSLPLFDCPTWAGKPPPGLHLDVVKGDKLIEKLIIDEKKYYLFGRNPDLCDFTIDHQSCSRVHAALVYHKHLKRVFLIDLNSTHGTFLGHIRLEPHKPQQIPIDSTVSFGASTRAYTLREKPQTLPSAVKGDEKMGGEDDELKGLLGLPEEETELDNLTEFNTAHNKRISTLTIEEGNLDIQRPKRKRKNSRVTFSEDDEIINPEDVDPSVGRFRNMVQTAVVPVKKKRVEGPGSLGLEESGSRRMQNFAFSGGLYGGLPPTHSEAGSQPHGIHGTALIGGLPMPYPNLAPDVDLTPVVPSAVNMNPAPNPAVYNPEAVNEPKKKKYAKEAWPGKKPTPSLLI
inactive: erlotinib 0.002 | [1] -0.032 | [2] 0.029 | [3] 0.002 | [4] -0.012 | [5] 0.008 | [6] 0.007 | [7] -0.009 | [8] 0.02 | IRAK-1-4 Inhibitor I 0.008 | ibrutinib -0.029 | [9] -0.026 | ralimetinib -0.039 | [10] -0.031 | [11] 0.011 | [12] -0.011 | [13] -0.034 | [14] 0.002 | [15] -0.036 | [16] -0.028

PICALM (UniProt H0YEH1)
inactive: erlotinib -0.004 | [1] -0.111 | [2] 0.053 | [3] 0.066 | [4] -0.021 | [5] -0.015 | [6] 0.106 | [7] -0.219 | [8] -0.333 | IRAK-1-4 Inhibitor I 0.053 | ibrutinib -0.077 | [9] 0.009 | ralimetinib -0.035 | [10] -0.039 | [11] 0.05 | [12] 0.003 | [13] 0.014 | [14] -0.024 | [15] 0.012 | [16] -0.091

PCYT1B (UniProt Q9Y5K3)
UniProt Q9Y5K3, sequence (Q9Y5K3 whole entry, looked up): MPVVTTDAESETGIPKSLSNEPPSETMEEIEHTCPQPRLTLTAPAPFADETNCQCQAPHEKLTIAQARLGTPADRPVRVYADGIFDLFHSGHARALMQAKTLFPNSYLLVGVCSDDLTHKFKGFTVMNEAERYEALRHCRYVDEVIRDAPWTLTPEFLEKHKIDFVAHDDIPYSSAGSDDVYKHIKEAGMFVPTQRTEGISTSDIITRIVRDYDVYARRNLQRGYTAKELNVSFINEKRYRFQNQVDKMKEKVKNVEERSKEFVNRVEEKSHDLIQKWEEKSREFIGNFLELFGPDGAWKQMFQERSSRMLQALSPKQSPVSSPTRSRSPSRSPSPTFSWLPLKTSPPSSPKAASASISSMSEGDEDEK
inactive: erlotinib -0.016 | [1] 0.015 | [2] -0.006 | [3] 0.046 | [4] -0.03 | [5] 0.002 | [6] 0.044 | [7] -0.041 | [8] -0.032 | IRAK-1-4 Inhibitor I -0.023 | ibrutinib -0.051 | [9] -0.007 | ralimetinib 0.003 | [10] 0.013 | [11] -0.042 | [12] -0.039 | [13] -0.03 | [14] 0.016 | [15] -0.002 | [16] 0.026

PIGO (UniProt Q8TEQ8)
inactive: erlotinib 0.179 | [1] -0.423 | [2] -0.266 | [3] 0.242 | [4] 0.132 | [5] 0.001 | [6] -0.285 | [7] -0.001 | [8] 0.117 | IRAK-1-4 Inhibitor I 0.114 | ibrutinib 0.093 | [9] 0.016 | ralimetinib -0.039 | [10] -0.013 | [11] -0.068 | [12] -0.041 | [13] -0.05 | [14] -0.1 | [15] -0.047 | [16] -0.158

PI4KB (UniProt Q9UBF8)
UniProt Q9UBF8, sequence (Q9UBF8 whole entry, looked up): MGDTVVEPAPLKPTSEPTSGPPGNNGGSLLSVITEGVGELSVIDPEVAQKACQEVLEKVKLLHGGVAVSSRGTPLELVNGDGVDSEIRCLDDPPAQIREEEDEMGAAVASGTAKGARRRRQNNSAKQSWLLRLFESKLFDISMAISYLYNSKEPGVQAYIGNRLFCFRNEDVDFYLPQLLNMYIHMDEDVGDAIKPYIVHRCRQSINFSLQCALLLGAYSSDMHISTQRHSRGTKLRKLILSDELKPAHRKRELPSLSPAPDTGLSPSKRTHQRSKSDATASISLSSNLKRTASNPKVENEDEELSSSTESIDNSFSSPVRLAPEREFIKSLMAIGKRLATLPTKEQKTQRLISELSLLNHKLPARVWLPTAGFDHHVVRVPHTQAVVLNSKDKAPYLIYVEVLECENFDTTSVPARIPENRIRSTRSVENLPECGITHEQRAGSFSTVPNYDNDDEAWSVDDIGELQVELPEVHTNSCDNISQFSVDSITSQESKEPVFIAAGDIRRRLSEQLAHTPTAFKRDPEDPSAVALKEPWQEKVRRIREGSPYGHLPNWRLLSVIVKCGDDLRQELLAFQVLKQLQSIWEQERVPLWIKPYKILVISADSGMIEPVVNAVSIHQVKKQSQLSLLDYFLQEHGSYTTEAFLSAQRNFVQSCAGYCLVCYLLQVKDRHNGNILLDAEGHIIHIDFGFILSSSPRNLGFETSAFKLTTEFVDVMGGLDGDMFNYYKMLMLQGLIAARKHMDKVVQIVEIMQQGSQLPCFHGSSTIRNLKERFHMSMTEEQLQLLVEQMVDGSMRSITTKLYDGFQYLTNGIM
inactive: erlotinib 0.017 | [1] -0.108 | [2] -0.011 | [3] 0.038 | [4] 0.173 | [5] 0.011 | [6] 0.193 | [7] 0.01 | [8] -0.065 | IRAK-1-4 Inhibitor I -0.003 | ibrutinib -0.044 | [9] 0.208 | ralimetinib 0.021 | [10] -0.021 | [11] -0.004 | [12] -0.015 | [13] -0.018 | [14] 0.022 | [15] 0 | [16] 0.012

PRMT7 (UniProt Q9NVM4)
inactive: erlotinib -0.042 | [1] 0.004 | [2] 0.024 | [3] 0.038 | [4] 0.008 | [5] -0.023 | [6] -0.083 | [7] -0.033 | [8] -0.031 | IRAK-1-4 Inhibitor I -0.008 | ibrutinib 0.043 | [9] -0.016 | ralimetinib 0.042 | [10] -0.01 | [11] 0.017 | [12] 0 | [13] -0.008 | [14] 0.013 | [15] 0.031 | [16] 0.008

PRKRA (UniProt O75569)
inactive: erlotinib 0.016 | [1] -0.1 | [2] -0.061 | [3] -0.01 | [4] 0.08 | [5] 0.012 | [6] -0.012 | [7] -0.074 | [8] 0.018 | IRAK-1-4 Inhibitor I 0.033 | ibrutinib -0.043 | [9] -0.01 | ralimetinib 0.035 | [10] 0.011 | [11] 0.013 | [12] 0.045 | [13] -0.038 | [14] 0.002 | [15] 0.056 | [16] 0.019

PGPEP1 (UniProt Q9NXJ5)
UniProt Q9NXJ5, sequence (Q9NXJ5 whole entry, looked up): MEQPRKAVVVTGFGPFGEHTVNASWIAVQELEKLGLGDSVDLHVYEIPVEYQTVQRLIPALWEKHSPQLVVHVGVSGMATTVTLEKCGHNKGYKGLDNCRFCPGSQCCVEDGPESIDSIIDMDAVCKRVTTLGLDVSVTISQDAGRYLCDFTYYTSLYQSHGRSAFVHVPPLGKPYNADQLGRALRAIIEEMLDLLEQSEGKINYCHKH
inactive: erlotinib -0.003 | [1] 0.102 | [2] -0.053 | [3] -0.046 | [4] 0.013 | [5] 0.014 | [6] -0.018 | [7] -0.059 | [8] 0.001 | IRAK-1-4 Inhibitor I -0.003 | ibrutinib -0.051 | [9] 0.02 | ralimetinib -0.013 | [10] 0.013 | [11] 0.043 | [12] -0.078 | [13] 0.015 | [14] 0.123 | [15] -0.034 | [16] -0.053

PRPF6 (UniProt O94906)
UniProt O94906, sequence (O94906 whole entry, looked up): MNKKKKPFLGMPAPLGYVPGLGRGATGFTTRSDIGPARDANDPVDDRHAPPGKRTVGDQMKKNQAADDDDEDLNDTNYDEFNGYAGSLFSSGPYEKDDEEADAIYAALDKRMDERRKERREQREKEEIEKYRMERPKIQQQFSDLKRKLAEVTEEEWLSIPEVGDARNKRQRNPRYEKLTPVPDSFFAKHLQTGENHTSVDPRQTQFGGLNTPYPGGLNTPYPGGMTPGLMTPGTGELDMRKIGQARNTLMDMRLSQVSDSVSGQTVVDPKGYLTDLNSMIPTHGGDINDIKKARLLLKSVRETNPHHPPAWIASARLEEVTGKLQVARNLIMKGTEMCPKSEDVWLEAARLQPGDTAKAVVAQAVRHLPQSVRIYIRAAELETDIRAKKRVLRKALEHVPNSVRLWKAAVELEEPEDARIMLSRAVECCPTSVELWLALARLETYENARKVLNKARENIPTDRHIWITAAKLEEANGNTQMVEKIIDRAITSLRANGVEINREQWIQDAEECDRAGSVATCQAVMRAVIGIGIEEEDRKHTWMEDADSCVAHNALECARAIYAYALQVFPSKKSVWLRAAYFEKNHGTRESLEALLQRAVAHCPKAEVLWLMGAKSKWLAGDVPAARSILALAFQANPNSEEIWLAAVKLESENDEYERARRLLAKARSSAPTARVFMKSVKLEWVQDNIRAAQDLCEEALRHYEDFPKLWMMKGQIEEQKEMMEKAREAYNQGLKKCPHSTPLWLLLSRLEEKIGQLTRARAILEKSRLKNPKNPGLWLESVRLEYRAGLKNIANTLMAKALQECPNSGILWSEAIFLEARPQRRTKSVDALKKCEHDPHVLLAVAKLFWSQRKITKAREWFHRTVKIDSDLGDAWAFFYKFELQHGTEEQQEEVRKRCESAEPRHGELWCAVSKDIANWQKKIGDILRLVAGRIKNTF
inactive: erlotinib 0.018 | [1] 0.038 | [2] -0.003 | [3] -0.035 | [4] 0.001 | [5] 0.037 | [6] -0.018 | [7] -0.056 | [8] -0.032 | IRAK-1-4 Inhibitor I -0.046 | ibrutinib 0 | [9] 0 | ralimetinib 0.038 | [10] 0.022 | [11] 0.005 | [12] -0.008 | [13] 0.001 | [14] -0.022 | [15] 0.053 | [16] 0.007

PIK3C3 (UniProt Q8NEB9)
UniProt Q8NEB9, sequence (Q8NEB9 whole entry, looked up): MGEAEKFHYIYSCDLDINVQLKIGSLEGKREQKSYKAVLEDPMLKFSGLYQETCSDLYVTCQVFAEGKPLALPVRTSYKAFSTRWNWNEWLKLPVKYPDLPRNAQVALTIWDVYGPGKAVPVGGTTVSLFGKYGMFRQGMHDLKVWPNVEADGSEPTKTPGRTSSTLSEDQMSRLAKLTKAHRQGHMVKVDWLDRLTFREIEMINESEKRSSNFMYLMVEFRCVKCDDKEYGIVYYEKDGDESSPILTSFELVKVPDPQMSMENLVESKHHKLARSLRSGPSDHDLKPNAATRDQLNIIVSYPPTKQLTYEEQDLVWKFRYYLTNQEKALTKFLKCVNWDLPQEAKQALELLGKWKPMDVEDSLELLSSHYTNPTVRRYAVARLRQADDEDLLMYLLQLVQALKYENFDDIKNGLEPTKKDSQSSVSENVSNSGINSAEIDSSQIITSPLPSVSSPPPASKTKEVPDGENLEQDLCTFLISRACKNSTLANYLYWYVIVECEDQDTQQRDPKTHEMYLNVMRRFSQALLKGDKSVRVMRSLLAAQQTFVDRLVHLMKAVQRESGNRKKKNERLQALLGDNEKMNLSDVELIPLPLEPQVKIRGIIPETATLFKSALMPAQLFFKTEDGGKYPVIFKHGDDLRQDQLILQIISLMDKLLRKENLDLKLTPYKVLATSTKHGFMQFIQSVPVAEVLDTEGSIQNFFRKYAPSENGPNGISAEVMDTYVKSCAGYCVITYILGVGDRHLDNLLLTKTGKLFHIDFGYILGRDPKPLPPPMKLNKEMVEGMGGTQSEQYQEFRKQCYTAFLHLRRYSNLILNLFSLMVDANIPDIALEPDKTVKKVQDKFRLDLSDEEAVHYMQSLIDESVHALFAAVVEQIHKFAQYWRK
inactive: erlotinib 0.014 | [1] -0.059 | [2] 0.004 | [3] 0.017 | [4] 0.025 | [5] 0.009 | [6] 0.053 | [7] -0.084 | [8] 0.015 | IRAK-1-4 Inhibitor I 0.081 | ibrutinib -0.056 | [9] -0.021 | ralimetinib -0.023 | [10] -0.096 | [11] 0.015 | [12] -0.032 | [13] -0.015 | [14] -0.002 | [15] -0.011 | [16] -0.056

PTGR2 (UniProt Q8N8N7)
UniProt Q8N8N7, sequence (Q8N8N7 whole entry, looked up): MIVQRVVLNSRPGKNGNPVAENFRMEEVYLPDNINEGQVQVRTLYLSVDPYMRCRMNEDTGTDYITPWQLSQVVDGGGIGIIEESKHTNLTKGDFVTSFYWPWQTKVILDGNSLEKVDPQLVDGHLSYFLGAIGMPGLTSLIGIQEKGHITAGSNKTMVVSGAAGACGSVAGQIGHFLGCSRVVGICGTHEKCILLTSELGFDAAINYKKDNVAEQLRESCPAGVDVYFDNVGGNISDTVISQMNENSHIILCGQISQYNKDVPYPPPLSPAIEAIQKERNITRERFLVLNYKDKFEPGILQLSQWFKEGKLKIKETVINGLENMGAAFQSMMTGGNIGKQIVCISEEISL
inactive: erlotinib 0.01 | [1] 0.064 | [2] 0.001 | [3] 0.065 | [4] -0.041 | [5] 0.054 | [6] 0.016 | [7] 0.015 | [8] 0.001 | IRAK-1-4 Inhibitor I -0.035 | ibrutinib -0.006 | [9] 0.026 | ralimetinib 0.019 | [10] 0.068 | [11] -0.042 | [12] -0.011 | [13] -0.024 | [14] 0.006 | [15] 0.037 | [16] 0.029

PRKAR2A (UniProt P13861)
UniProt P13861, sequence (P13861 whole entry, looked up): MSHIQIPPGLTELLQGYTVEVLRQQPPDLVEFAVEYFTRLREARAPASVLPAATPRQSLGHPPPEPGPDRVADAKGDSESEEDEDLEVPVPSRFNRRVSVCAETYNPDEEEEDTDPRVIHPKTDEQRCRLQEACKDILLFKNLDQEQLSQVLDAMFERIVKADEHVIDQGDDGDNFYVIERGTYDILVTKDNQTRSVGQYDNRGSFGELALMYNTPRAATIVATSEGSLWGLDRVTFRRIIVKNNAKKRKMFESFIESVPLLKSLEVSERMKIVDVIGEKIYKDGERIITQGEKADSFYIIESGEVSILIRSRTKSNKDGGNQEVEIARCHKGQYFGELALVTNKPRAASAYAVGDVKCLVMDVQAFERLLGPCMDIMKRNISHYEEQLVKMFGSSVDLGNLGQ
inactive: erlotinib 0.001 | [1] 0.032 | [2] 0.02 | [3] -0.02 | [4] -0.009 | [5] 0 | [6] -0.029 | [8] -0.212 | IRAK-1-4 Inhibitor I -0.06 | ibrutinib 0.044 | [9] -0.064 | ralimetinib 0.033 | [10] -0.032 | [11] 0.018 | [12] 0.015 | [13] 0.005 | [14] 0 | [15] 0.011 | [16] 0.036
active: [7] -0.252
